Where “and” joins values, the source holds several entries; their conditions need not be identical. Identical values can stand only once. Unmarked numbers belong to inactive results. Records with an inconclusive call do not appear. Calls of active or inactive are those of the source. Unless noted, calls come from the whole dose curve; as a rule, active = well fitted curve in the direction sought with a large enough effect in the repeat runs; inconclusive = weak or mixed curves; inactive = no such curve, though single readings can be large; an effect the other way counts as inactive or inconclusive.

In test [1] the target is Thyrotropin receptor (Homo sapiens) (UniProt P16473). Nature of the test: qHTS assay to identify small molecule agonists of the thyroid stimulating hormone receptor (TSHR) signaling pathway (AID 1224843; calls by dose curve; note: nearly all actives have a fitted effect of over 45% in size). In outline: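 TSHR-HEK293 cells in agonist mode, 30 min room-temperature step, then cAMP measured by competitive HTRF (cAMP-d2 with anti-cAMP cryptate) after 1 h at room temperature. Tested at 15 concentrations in triplicate.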
(In general: In qHTS, concentration-response curves come from the screen itself.)

The nature of test [2]: qHTS assay to identify small molecule agonists of H2AX (AID 1224845; active = well fitted activation curve with a large enough effect in the signal ratio in the repeat runs, not every such curve was filed as active; the % refers to the signal ratio). Put shortly:
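Wild-type CHO-K1 cells, plated overnight, exposed 3hr at 37C to 15 concentrations (0.76% DMSO final). Lysed, then HTRF anti-pH2AX (S139) cryptate and anti-H2AX-d2 antibodies, 24 hr room temperature; 665/620 nm emission read.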

Test [3] can be described thus: qHTS assay to identify small molecule agonists of the hypoxia (HIF-1) signaling pathway (AID 1224846; active = well fitted activation curve with a large enough effect in the signal ratio in the repeat runs, not every such curve was filed as active; the % refers to the signal ratio). Put shortly:
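Measured by blue/green FRET after loading CCF4-AM: beta-lactamase expressed from a hypoxia response element in ME-180 cells. Test agents were delivered in DMSO and left 17 hrs; cells had been plated 5 hrs earlier in low-serum (0.5% dialyzed FBS) medium.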

Test [4] is described as follows: qHTS RealTime-Glo MT Cell Viability Assay in HepG2 cells - 24 hour (AID 1224867). Note: nearly all actives have a fitted effect of over 50% in size. In outline: (§1)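 Cells + NanoLuc/prosubstrate dispensed (600 cells/well) → 5 h at 37 C/5% CO2 → compounds in DMSO transferred → 40 h incubation at 37 C, luminescence read at 0, 8, 16, 24, 32, 40 h.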
Test [5] is described as follows: qHTS RealTime-Glo MT Cell Viability Assay in HEK293 cells - 32 hour (AID 1224868). Note: top concentration of the series differs between compounds; nearly all actives have a fitted effect of over 50% in size. Put shortly: (§2)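 Tox21 10K qHTS, HEK293, 600 cells/well, RealTime-Glo reagent co-dispensed with cells; 5 h preincubation, compound by pintool, 37 C, luminescence at 0–40 h.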
The nature of test [6]: A CellTox Green Cytotoxicity Assay to monitor cytotoxicity in HEK293 cells - 0 hour (AID 1224869). Note: nearly all actives have a fitted effect of over 50% in size. In outline: (§3)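 Each value comes from one timepoint of a single continuous run in which HEK293 cells with CellTox Green were exposed to compound for up to 40 h at 37 C, dye fluorescence rising with cell death.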
Test [7] can be described thus: qHTS RealTime-Glo MT Cell Viability Assay in HepG2 cells - 40 hour (AID 1224870). Note: nearly all actives have a fitted effect of over 50% in size. Put shortly:
(§4)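 HepG2 cells (600/well) mixed with RealTime-Glo MT reagent, settled 5 h at 37 C/5% CO2 before compound addition. Nonlytic NanoLuc luminescence from viable-cell prosubstrate reduction read repeatedly during 40 h treatment at 37 C.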

A short description of test [8]: A CellTox Green Cytotoxicity Assay to monitor cytotoxicity in HEK293 cells - 40 hour (AID 1224871). Note: nearly all actives have a fitted effect of over 45% in size. Put shortly: as §3
Test [9] is described as follows: qHTS RealTime-Glo MT Cell Viability Assay in HEK293 cells - 16 hour (AID 1224872). In outline: as §2
Test [10] is described as follows: qHTS RealTime-Glo MT Cell Viability Assay in HepG2 cells - 8 hour (AID 1224873). Note: nearly all actives have a fitted effect of over 55% in size. In outline: as §4
Test [11] in a line: qHTS RealTime-Glo MT Cell Viability Assay in HEK293 cells - 40 hour (AID 1224874). Note: nearly all actives have a fitted effect of over 50% in size. The note with it: RealTime-Glo luminescence; max response: stronger effect = lower value. In outline: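 qHTS format; HEK293 cells with NanoLuc/prosubstrate reagent, 37 C/5% CO2 for 5 h pre-dosing; compounds 23 nL in DMSO; luminescence at each time point reflects viable cells.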
Test [12] is described as follows: A CellTox Green Cytotoxicity Assay to monitor cytotoxicity in HEK293 cells - 24 hour (AID 1224875). Note: nearly all actives have a fitted effect of over 45% in size. In outline: as §3
The nature of test [13]: A CellTox Green Cytotoxicity Assay to monitor cytotoxicity in HepG2 cells - 16 hour (AID 1224876). Note: nearly all actives have a fitted effect of over 45% in size. Put shortly:
(§5)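 Continuous culture of HepG2 cells with a membrane-impermeant DNA dye; rising fluorescence marks dead cells. Compound exposure lasted up to 40 h at 37 C, with reads every 8 h from 0 h.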

The nature of test [14]: qHTS RealTime-Glo MT Cell Viability Assay in HepG2 cells - 32 hour (AID 1224877). Note: nearly all actives have a fitted effect of over 55% in size. In outline:
as §1

The nature of test [15]: A CellTox Green Cytotoxicity Assay to monitor cytotoxicity in HepG2 cells - 24 hour (AID 1224878). Note: nearly all actives have a fitted effect of over 45% in size. Put shortly: as §5
The nature of test [16]: A CellTox Green Cytotoxicity Assay to monitor cytotoxicity in HepG2 cells - 40 hour (AID 1224879). Note: nearly all actives have a fitted effect of over 40% in size. Put shortly:
as §5

A short description of test [17]: qHTS assay to identify small molecule agonists of H2AX - cell viability counter screen (AID 1224847; calls by dose curve; note: nearly all actives have a fitted effect of over 30% in size; note: potency is the fitted concentration of half-maximal effect). In outline: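 After overnight plating of 1000 CHO-K1 cells per well, a 15-concentration compound series was applied for 3 hr at 37C. Luminescence from CellTiter-Glo, read following 30 min at room temperature, reflected cell viability.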
Test [18] can be described thus: qHTS assay to identify small molecule agonists of the hypoxia (HIF-1) signaling pathway - cell viability counter screen (AID 1224844; calls by dose curve; note: nearly all actives have a fitted effect of over 50% in size). In outline: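 Luminescent ATP content (CellTiter-Glo, 30 min, room temperature) served as the viability measure in HRE-bla ME-180 cells exposed to compounds for 17 hrs in low-serum medium (0.5% dialyzed FBS).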
A short description of test [19]: qHTS assay to identify small molecule antagonists of the estrogen related receptor (ERR) signaling pathway from Tox21 library (AID 1224848). Note: nearly all actives have a fitted effect of over 50% in size. In outline:
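ERR reporter cell line (from NTP) seeded 2,000 cells/well, rested 6 h at 37 C/5% CO2, then pin-dosed with compounds in DMSO. After 18 h at 37 C, ONE-Glo added; luminescence read after 30 min at room temperature.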

Test [20] in a line: qHTS assay to identify small molecule agonists of the estrogen related receptor (ERR) signaling pathway from Tox21 library (AID 1224849; calls by dose curve; note: nearly all actives have a fitted effect of over 15% in size). The note with it: ERR reporter cell line, ONE-Glo luciferase, 18 h; at 92.4 µM (top of the series). In outline: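 We plated ERR reporter cells, waited 6 h, added compounds in DMSO by pin tool and incubated them 18 h at 37 C. ONE-Glo was then added and luminescence read after 30 min.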
% is set by controls: 0 for no effect and ±100 for the full control effect.

Thyrotropin receptor (Homo sapiens), sequence (P16473 whole entry, looked up): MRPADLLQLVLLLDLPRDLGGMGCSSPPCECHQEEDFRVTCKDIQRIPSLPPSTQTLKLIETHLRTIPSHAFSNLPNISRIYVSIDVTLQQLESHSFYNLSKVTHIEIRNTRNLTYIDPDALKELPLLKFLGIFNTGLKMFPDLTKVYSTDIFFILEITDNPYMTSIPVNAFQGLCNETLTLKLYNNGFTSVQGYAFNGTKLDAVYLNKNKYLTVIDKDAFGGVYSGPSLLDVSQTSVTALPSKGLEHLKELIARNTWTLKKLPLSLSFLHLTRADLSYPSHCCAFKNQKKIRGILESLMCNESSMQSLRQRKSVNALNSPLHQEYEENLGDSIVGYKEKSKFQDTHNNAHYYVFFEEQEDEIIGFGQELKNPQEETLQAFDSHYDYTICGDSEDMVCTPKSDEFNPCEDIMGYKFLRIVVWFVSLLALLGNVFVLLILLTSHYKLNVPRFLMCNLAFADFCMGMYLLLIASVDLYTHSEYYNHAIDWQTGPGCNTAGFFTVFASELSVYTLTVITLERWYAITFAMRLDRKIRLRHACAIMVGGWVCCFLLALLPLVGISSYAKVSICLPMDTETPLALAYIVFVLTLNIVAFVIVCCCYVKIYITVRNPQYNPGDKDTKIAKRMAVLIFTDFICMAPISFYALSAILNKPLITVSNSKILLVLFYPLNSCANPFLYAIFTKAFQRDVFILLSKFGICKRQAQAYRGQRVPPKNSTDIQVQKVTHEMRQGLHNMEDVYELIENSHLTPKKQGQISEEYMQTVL

For the compound `c1ccc(P(c2ccccc2)c2ccccc2)cc1`, the Potency result in test [1], in [2], in [4], in [5], in test [6] and in [7] was “inactive” in each case. The Potency entry in test [8], in test [9], in test [10], in test [12], in test [13] and in test [14] was “inactive” each time. For the same compound, the Potency result in [15] and in test [16] was “inactive” in each case. The call in [3] was inactive. Moreover, the max response in test [11] was -31.4%.
`Oc1c(Cl)c(Cl)c(Cl)c(Cl)c1Cl`: the Potency entry in [1], in [2], in test [4], in test [5], in test [6] and in [7] was “inactive” in each case. Also, the Potency entry in test [8], in test [9], in test [10], in [12], in test [13] and in [14] was “inactive” in each case. The Potency entry in test [15] and in test [16] was “inactive” each time. Besides, the call in [3] was inactive. Moreover, in test [17], the Potency was 88 µM (active).
In the case of `C=CCc1ccc2c(c1)OCO2`, the Potency result in test [1], in [2], in test [4], in test [5], in test [6] and in [7] was “inactive” in each case. Also, the Potency result in [8], in test [9], in test [10], in test [12], in test [13] and in test [14] was “inactive” throughout. Also, the Potency result in test [15] and in [16] was “inactive” each time. In test [3], the result was inactive.
Take `COC(=O)c1sccc1S(=O)(=O)NC(=O)Nc1nc(C)nc(OC)n1`: the Potency entry in test [1], in test [18], in [4], in test [5], in test [6] and in [7] was “inactive” in each case. The Potency entry in test [8], in test [9], in [10], in test [12], in test [13] and in test [14] was “inactive” in each case. The Potency result in [15] and in test [16] was “inactive” in each case. The result in test [3] was inactive.
For the compound `O=[N+]([O-])c1cccc2ccccc12`, the Potency result in test [1], in [2], in test [19], in test [4], in test [5] and in [6] was “inactive” in each case. Besides, the Potency result in [7], in [8], in test [9], in [10], in [12] and in test [13] was “inactive” in each case. Further, the Potency result in [14], in [15] and in test [16] was “inactive” throughout. The call in test [3] was inactive. Further, the activity change, positive = activation in test [20] is -1.67% and -0.342%. In addition, in [11], the max response is 3.63% and 7.21%.
Take `Cc1ccc(N)c(N)c1`: the Potency result in test [1], in test [18], in test [17], in test [4], in test [6] and in test [7] was “inactive” each time. Moreover, the Potency entry in test [8], in test [12], in test [13], in test [14], in [15] and in [16] was “inactive” throughout. For the same compound, in [3], the call was inactive.
Take `CCCCCCCCOC(=O)c1ccccc1C(=O)OCCCCCCCC`: the Potency result in test [1], in test [18], in test [17], in test [4], in [5] and in test [6] was “inactive” throughout. Besides, the Potency result in test [7], in test [9], in test [10], in [12], in test [13] and in [14] was “inactive” throughout. The Potency result in test [15] and in test [16] was “inactive” each time. For the same compound, the result in test [3] was inactive. Further, the max response in test [11] is 2.33% and -2.33%.

For the origin of these results see PubChem BioAssay (Tox21).
